Reference: PubChem BioAssay AID624173 (National Center for Advancing Translational Sciences (NCATS), 2012)
The whole screen tested about 410,000 compounds, of which about 490 (0.12%) were called active. A call without a number means that no potency is given here. Inconclusive results (about 1%) are left out. This is one part of a sample in which actives are shown more often than they occur. Calls follow the shape of the dose curve; as a rule, active = well fitted inhibition curve with a large enough effect; inconclusive = small, poorly fitted or top-dose-only effect; inactive = flat fitted curve, though single readings scatter.

molecular target: pyruvate kinase (Trypanosoma brucei) (UniProt Q57TT1); test: qHTS of Trypanosoma Brucei Inhibitors; conditions: TbPYK enzyme, Kinase-Glo Plus ATP luminescence, 45 min; series mostly up to 76.8 µM; also: nearly all actives have a fitted effect of over 50% in size
Source text: Members of the Trypanosomatidae family of parasitic protozoans cause a spectrum of diseases throughout the tropical and subtropical world. Sleeping sickness, caused by two subspecies of Trypanosoma brucei, is endemic to areas of sub-Saharan Africa, while Chagas' disease, a manifestation of Trypanosoma cruzi infection, is prevalent throughout Central and South America. In addition, many species of Leishmania are responsible for a range of cutaneous and visceral diseases, causing ulcers, destructive lesions and kalaazar, a lethal infection of the viscera. These diseases cause severe public health and economic burdens on populations that are often already caught in a tragic cycle of poverty, poor nutrition and disease. Collectively, parasites of the trypanosomatid family infect 30 million people worldwide (~500 million live in endemic areas), and account for ~130K deaths annually. Existing treatments have developed little in the past 50 years, and suffer from toxicity, poor efficacy and resistance; the goal of this project is to develop lead drugs that will be suitable for entry into pre-clinical trials.
Glycolysis in axenically cultured T. cruzi, representing the intracellular pathogenic stage, is also essential for these parasites. {Engel, 1987} This project aims to discover and optimize selective inhibitors of the glycolytic enzyme pyruvate kinase (PYK) from Trypanosoma brucei, the parasite that causes sleeping sickness. […] Trypanosomatid PYKs show significant differences from their human counterparts including only 47-50% sequence identity and different allosteric and activation properties.{Callens, 1992} To this end, a qHTS was done against the MLSMR to discover inhibitors.
NIH Molecular Libraries Probe Production Network [MLPCN]
NIH Chemical Genomics Center [NCGC]
PI Name: Malcolm Walkinshaw, University of Edinburgh
2 uL of TbPYK/substrate buffer (columns 1-3, 5-48) are dispensed into Greiner white solid bottom 1536-well assay plates; column 4 receives only TEA buffer as 0x TbPYK controls. Compounds are then transferred via Kalypsys pin tool equipped with 1536-pin array (10 nL slotted pins, V&P Scientific, San Diego, CA). Following addition of compound, 2 uL of ADP (130 uM final concentration, all columns) is added to initiate the reaction. The plates are then incubated at room temperature for 45 minutes. Kinase-Glo Plus reagent is added (3 uL) and plates incubated for 10 minutes, before being transferred to a ViewLux high-throughput CCD imager (PerkinElmer) wherein single end-point measurements of luminescence are acquired using a clear filter. All reagents are diluted in an assay buffer consisting of 50 mM TEA (pH 7.2), 100 mM KCl, 10 mM MgCl2, 0.05% BSA and 0.01% Tween-20.
All screening operations will be performed on a fully integrated robotic system (Kalypsys, San Diego, CA) containing one RX-130 and two RX-90 anthropomorphic robotic arms (Staeubli, Duncan, SC). Library plates will be screened starting from the lowest and proceeding to the highest concentration. Vehicle-only plates, with DMSO being pin-transferred to columns 5-48, will be inserted uniformly at the beginning and the end of each library in order to monitor and record any shifts in the background, which can be affected by reagent dispensers or loss in enzyme activity over time. Screening data will be corrected, normalized, and concentration-effect relationships will be derived by using publicly-available curve fitting algorithms developed in-house (http://ncgc.nih.gov/pub/openhts).
Potency is read from the fitted curve at half-maximal effect.

| Compound | Potency |
| --- | --- |
| CNC(C)[C@@H](O)c1ccccc1 (stereo partly specified) | inactive |
| O=C(c1cnccn1)N1CCC2(CCN(Cc3cc(C(F)(F)F)cc(C(F)(F)F)c3)CC2)CC1 | inactive |
| O=C(c1ccco1)N1CCC2(CC1)CCN(c1ncccn1)CC2 | inactive |
| O=C(c1cnccn1)N1CCC[C@@]2(CCN(Cc3ccncc3)C2)C1 | inactive |
| N#Cc1ccc(CN2CCCC3(CCN(C(=O)c4ccco4)CC3)C2)cc1 | inactive |
| CCC[C@H]1C(=O)N2C(N(C)C)=Nc3ccc(C)cc3N2C1=O | inactive |
| COc1ccc(-c2oc3cc(OC)ccc3c2C(=O)c2ccc(C#N)cc2)cc1 | inactive |
| C=C1C(=CC=C2CCC[C@@]3(C)[C@@H]2CC[C@H]3[C@H](C)CCCC(C)C)C[C@@H](O)C[C@@H]1O | inactive |
| O=C1C=CC(=O)N1c1ccc(N2CCCCC2)cc1 | 10 µM (active) |
| Cc1nnc(C(=O)NC(C)(C)c2nc(C(=O)NCc3ccc(F)cc3)c(O)c(=O)n2C)o1 | inactive |
| COc1ccc(NC(=O)N2CC3(CCN(C(=O)c4cccn4C)CC3)C2)cc1 | inactive |
| COc1cccc(Cn2c(=O)c(C)nc3cnc(Oc4ccccc4)nc32)c1 | inactive |
| Cc1cccc([C@H](C)c2cnc[nH]2)c1C | inactive |
| COc1ccccc1OCCCn1c(-c2ccc(Cl)cc2)nc2ccccc2c1=O | inactive |
| CCC1(c2ccccc2)C(=O)NC(=O)N(C)C1=O (stereo unspecified) | inactive |
| Cc1ccc(NC(=O)Cn2sc3ccccc3c2=O)cc1 | 7.94 µM (active) |

| Compound | Potency |
| --- | --- |
| S=c1[nH]nc(-c2cc(-c3ccsc3)n[nH]2)n1-c1ccccc1 | 2.82 µM (active) |
| CC(=O)OC[C@H]1O[C@@H](O[C@H]2[C@H](O)[C@@H](OC(=O)c3ccccc3C(=O)O)[C@H](O)O[C@@H]2COC(C)=O)[C@H](O)[C@@H](OC(=O)c2ccccc2C(=O)O)[C@@H]1O | inactive |
| O=S(=O)(c1ccccc1)N1CCC2(CC1)CN(Cc1nccs1)C2 | inactive |
| FCOC(C(F)(F)F)C(F)(F)F | inactive |
| CCOc1ccc(NC(=O)CC2C(=O)N(c3cccc(OC)c3)C(=O)N2C2CCCCC2)cc1 (stereo unspecified) | inactive |
| Cc1ccc(C(=O)NCCc2nnc(SCC(=O)Nc3cccc(C(=O)O)c3)n2C)cc1 | inactive |
| O=c1[nH]c2ccccc2n2c(-c3ccccc3)nnc12 | 2.82 µM (active) |
| CC[C@]1(C)CC(=O)NC1=O | inactive |
| CCn1c(C(C)C)n[nH]c1=S | inactive |
| COc1ccc(CNc2nc(-c3ccc(Cl)cc3)cc(C(F)(F)F)n2)cc1 | inactive |
| C[C@H]1C[C@H]2[C@@H]3CCC4=CC(=O)C=C[C@]4(C)[C@@H]3C(=O)C[C@]2(C)[C@@]1(O)C(=O)CO | inactive |
| O=c1c(-c2ccc(F)c(F)c2)nc2cncnc2n1-c1ccccc1 | inactive |
| COc1ccc(C(=O)N2CCC[C@@]3(CCN(C(=O)NC(C)C)C3)C2)cc1 | inactive |
| CC(=O)Oc1ccc2c3c1OC1C(OC(C)=O)C=CC4[C@@H](C2)N(C)CC[C@]314 (stereo partly specified) | inactive |
| CCOc1cc(C)ccc1OCc1nnc(SCC(=O)Nc2cccc(C(=O)O)c2)n1-c1ccccc1 | inactive |
